# Publication PMC7862700, “An all-to-all approach to the identification of sequence-specific readers for epigenetic DNA modifications on cytosine”
# Target: T1, GABPA (Homo sapiens, UniProt Q06546 1-454)
# T1 sequence: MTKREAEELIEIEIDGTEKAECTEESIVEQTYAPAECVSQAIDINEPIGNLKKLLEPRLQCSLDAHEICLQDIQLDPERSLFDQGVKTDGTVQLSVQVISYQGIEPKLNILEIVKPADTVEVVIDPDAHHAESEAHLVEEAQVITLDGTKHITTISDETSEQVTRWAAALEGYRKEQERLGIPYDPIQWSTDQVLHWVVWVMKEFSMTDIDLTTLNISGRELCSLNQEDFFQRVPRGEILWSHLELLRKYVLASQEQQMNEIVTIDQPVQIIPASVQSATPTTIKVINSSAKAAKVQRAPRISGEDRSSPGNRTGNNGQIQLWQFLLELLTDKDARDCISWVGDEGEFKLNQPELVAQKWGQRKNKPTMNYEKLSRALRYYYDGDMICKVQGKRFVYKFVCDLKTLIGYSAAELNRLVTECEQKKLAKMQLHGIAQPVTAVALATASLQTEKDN
# Assay: DAPPL (digital affinity profiling via proximity ligation, sequencing); 10 mM Tris-HCl pH 7.5, 50 mM NaCl, 1 mM DTT, 4% glycerol, room temperature, 30 min; GST-TFs on glutathione beads, 16-mer random dsDNA library, 0.1% formaldehyde crosslink after washing; high values mean tight binding
# Details: protein: recombinant; tags: N-terminal GST; dsDNA, one strand shown
# Summary of the method: (§1)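 Yeast served to express human transcription factors as GST fusions, which were then captured on glutathione beads and labelled with DNA barcodes. Pooled with a tag-only sample, they were incubated with 200 nmole of a 16-mer random double-stranded DNA library for 30 min at room temperature in Tris/NaCl/DTT/glycerol buffer, washed, crosslinked with 0.1% formaldehyde, ligated by proximity, amplified by PCR and sequenced. Dividing each hexamer's read frequency for a factor by its frequency for the tag-only sample gives the binding signal.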
row,Sequence,binding signal
1,AGGCCT,"1.08 fold enrichment (6-mer frequency, TF over GST control)"
2,TGCGTC,"1.01 fold enrichment (6-mer frequency, TF over GST control)"
3,CGGCAC,"1.03 fold enrichment (6-mer frequency, TF over GST control)"

# Target: T2, EHF (Homo sapiens, UniProt Q9NZC4 1-300)
# T2 sequence: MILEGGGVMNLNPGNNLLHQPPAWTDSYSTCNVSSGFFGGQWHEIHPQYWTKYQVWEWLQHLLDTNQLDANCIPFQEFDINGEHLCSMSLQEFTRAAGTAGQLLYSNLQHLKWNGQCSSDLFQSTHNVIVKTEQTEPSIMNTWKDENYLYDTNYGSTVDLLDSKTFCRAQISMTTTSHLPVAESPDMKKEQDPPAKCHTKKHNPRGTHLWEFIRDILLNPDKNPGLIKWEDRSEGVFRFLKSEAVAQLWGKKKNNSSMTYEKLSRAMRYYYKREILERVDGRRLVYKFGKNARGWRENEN
# Assay: as above
# Details: protein: recombinant; tags: N-terminal GST; dsDNA, one strand shown
# Summary of the method: as §1
row,Sequence,binding signal
1,AAGGTC,"1.08 fold enrichment (6-mer frequency, TF over GST control)"
2,GCGGCT,"1.02 fold enrichment (6-mer frequency, TF over GST control)"
3,CATCGT,"1 fold enrichment (6-mer frequency, TF over GST control)"

# Target: SPIB (Homo sapiens, UniProt Q01892 1-262)
# Sequence (Q01892 whole entry): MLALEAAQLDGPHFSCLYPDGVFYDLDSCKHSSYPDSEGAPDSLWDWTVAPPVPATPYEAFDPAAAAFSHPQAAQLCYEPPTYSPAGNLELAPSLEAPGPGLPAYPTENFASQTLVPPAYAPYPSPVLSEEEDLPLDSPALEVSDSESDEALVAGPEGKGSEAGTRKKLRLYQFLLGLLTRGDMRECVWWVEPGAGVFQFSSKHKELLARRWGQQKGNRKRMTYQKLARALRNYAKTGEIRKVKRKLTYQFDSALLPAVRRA
# Assay: as above
# Details: protein: recombinant; tags: N-terminal GST; dsDNA, one strand shown
# Summary of the method: as §1
row,Sequence,binding signal
1,CGGCAC,"1.03 fold enrichment (6-mer frequency, TF over GST control)"
2,AGTTTA,"1.04 fold enrichment (6-mer frequency, TF over GST control)"
3,TGAAGG,"1 fold enrichment (6-mer frequency, TF over GST control)"
4,CATCGT,"1.05 fold enrichment (6-mer frequency, TF over GST control)"

# Target: T3, ELK3 (Homo sapiens, UniProt P41970 1-407)
# T3 sequence: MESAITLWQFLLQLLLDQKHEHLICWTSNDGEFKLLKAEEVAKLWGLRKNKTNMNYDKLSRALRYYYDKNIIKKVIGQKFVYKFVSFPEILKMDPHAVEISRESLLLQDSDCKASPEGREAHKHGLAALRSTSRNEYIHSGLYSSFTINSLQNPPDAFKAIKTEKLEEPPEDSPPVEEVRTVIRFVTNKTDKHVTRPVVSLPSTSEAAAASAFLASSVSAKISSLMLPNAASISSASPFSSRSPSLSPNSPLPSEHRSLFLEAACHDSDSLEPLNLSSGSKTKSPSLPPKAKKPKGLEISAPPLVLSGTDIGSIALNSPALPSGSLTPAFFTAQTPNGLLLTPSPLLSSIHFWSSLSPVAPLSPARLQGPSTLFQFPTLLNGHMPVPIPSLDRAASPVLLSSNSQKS
# Assay: as above
# Details: protein: recombinant; tags: N-terminal GST; dsDNA, one strand shown
# Summary of the method: as §1
row,Sequence,binding signal
1,AGGCCT,"1.01 fold enrichment (6-mer frequency, TF over GST control)"
2,AGGCTA,"1.05 fold enrichment (6-mer frequency, TF over GST control)"
3,AGTTTA,"1.03 fold enrichment (6-mer frequency, TF over GST control)"
4,TGGGCG,"1.01 fold enrichment (6-mer frequency, TF over GST control)"

# Target: T4, ETV2 (Homo sapiens, UniProt O00321 1-342)
# T4 sequence: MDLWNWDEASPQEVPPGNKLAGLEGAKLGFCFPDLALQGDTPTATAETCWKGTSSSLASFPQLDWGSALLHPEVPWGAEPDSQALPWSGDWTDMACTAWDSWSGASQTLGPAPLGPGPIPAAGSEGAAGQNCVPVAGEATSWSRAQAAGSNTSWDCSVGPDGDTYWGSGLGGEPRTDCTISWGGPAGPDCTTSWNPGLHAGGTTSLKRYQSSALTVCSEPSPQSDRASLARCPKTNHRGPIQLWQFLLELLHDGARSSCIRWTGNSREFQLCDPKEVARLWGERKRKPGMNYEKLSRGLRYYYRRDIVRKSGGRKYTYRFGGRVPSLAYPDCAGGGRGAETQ
# Assay: as above
# Details: protein: recombinant; tags: N-terminal GST; dsDNA, one strand shown
# Summary of the method: as §1
row,Sequence,binding signal
1,AAGGTC,"1.06 fold enrichment (6-mer frequency, TF over GST control)"
2,GCAAAG,"1.12 fold enrichment (6-mer frequency, TF over GST control)"
3,AGGCCT,"1.01 fold enrichment (6-mer frequency, TF over GST control)"
4,GCGACG,"1.15 fold enrichment (6-mer frequency, TF over GST control)"
5,TCGTCG,"1.05 fold enrichment (6-mer frequency, TF over GST control)"
6,GTTCAG,"1.01 fold enrichment (6-mer frequency, TF over GST control)"
7,CGGACC,"1.02 fold enrichment (6-mer frequency, TF over GST control)"
8,AGCCAT,"1.02 fold enrichment (6-mer frequency, TF over GST control)"
9,GATAAC,"1.08 fold enrichment (6-mer frequency, TF over GST control)"
10,TGCGTC,"1.04 fold enrichment (6-mer frequency, TF over GST control)"
11,AGGCTA,"1 fold enrichment (6-mer frequency, TF over GST control)"
12,GTATCG,"1.09 fold enrichment (6-mer frequency, TF over GST control)"
13,CTGGGA,"1.01 fold enrichment (6-mer frequency, TF over GST control)"
14,GCGGCT,"1.08 fold enrichment (6-mer frequency, TF over GST control)"
15,GACCGA,"1.04 fold enrichment (6-mer frequency, TF over GST control)"
16,ACCCGT,"1 fold enrichment (6-mer frequency, TF over GST control)"
17,TGAAGG,"1 fold enrichment (6-mer frequency, TF over GST control)"
18,GACCCA,"1.09 fold enrichment (6-mer frequency, TF over GST control)"
19,TTGGGA,"1.03 fold enrichment (6-mer frequency, TF over GST control)"
20,CATCGT,"1.01 fold enrichment (6-mer frequency, TF over GST control)"
21,GGCATA,"1.05 fold enrichment (6-mer frequency, TF over GST control)"
22,TGGGCG,"1 fold enrichment (6-mer frequency, TF over GST control)"
23,AGCCCA,"1.04 fold enrichment (6-mer frequency, TF over GST control)"
24,CCGTTA,"1.05 fold enrichment (6-mer frequency, TF over GST control)"
25,ACTGGG,"1.03 fold enrichment (6-mer frequency, TF over GST control)"
